Cruzain inh noDet = inhibitors of Trypanosoma cruzi cruzain without detergent. P25779. purified cruzain, Z-FR-AMC fluorescence, no detergent. Potency, µM, for inactives: max response, negative = inhibition, usual class: inhibitors. hit rate 2.3% among 200,000;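 also: plate controls were enzyme without inhibitor for no effect and buffer without enzyme for full effect; nearly all actives have a fitted effect of over 40% in size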
Target sequence (P25779 123-467 limits assumed): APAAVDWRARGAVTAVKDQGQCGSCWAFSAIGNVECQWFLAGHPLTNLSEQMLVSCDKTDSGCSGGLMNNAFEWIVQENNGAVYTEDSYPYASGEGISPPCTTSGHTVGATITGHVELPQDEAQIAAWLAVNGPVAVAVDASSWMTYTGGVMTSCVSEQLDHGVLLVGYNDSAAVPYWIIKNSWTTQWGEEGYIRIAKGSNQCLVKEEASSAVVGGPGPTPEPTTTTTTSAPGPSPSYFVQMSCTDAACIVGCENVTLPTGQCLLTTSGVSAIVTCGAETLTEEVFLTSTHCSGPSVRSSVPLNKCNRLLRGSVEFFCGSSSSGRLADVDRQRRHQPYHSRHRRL
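Detergent-free condition (0.00005% Triton X-100) in acetate buffer pH 5.5 with DTT. 1.5 nM enzyme and compound were pre-mixed 15 min, then 2 uM Z-FR-AMC substrate added; reaction progress from fluorescence change between first and third reads (60 s).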
Cruzain Triton = blocks cruzain activity in presence of Triton detergent; P25779; purified cruzain, Z-FR-AMC fluorescence, 0.01% Triton; Potency, µM, for inactives: max response, negative = inhibition, most hits filed as inhibitors; hit rate 0.43% among 200,000; AID 1478;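 also: plate controls were neutral wells for no effect and buffer without enzyme for full effect; nearly all actives have a fitted effect of over 40% in size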
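In this qHTS format, compounds are incubated with 1.5 nM cruzain for 15 min at room temperature before 2 uM Z-FR-AMC is added. Release of AMC is followed at 360/450 nm, and progress is taken as the 60 s fluorescence difference.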
An asterisk follows results filed as active. This is a sample that favours compounds with a hit; in the whole collection about 2.6% have one here. Calls follow the shape of the dose curve; as a rule, active = well fitted curve in the direction sought with a large enough effect; inconclusive = small, poorly fitted or top-dose-only effect, or another doubt; inactive = no such curve, though single readings can be large; an effect the other way counts as inactive or inconclusive. Potency is read from the fitted curve at half-maximal effect.

For COc1ccc(-n2c(SCC(=O)Nc3ccc([N+](=O)[O-])cc3OC)nc3ccccc32)cc1 the results were Cruzain inh noDet 7.9µM* and Cruzain Triton -1%.
`O=C(Nc1cccc(-c2nc3cccnc3s2)c1)C1c2ccccc2Oc2ccccc21` gave Cruzain inh noDet 20µM* and Cruzain Triton 0%.
For Cc1cccc(C)c1Nc1sc(C(=O)c2ccccc2)c(N)c1S(=O)(=O)c1ccccc1 the results were Cruzain inh noDet 16µM* and Cruzain Triton -1%.
CC(C)(C)c1ccc(CN(Cc2ccco2)c2cnc(S(C)(=O)=O)nc2C(=O)Nc2ccc(F)cc2)cc1 was read as Cruzain inh noDet 7.9µM* and Cruzain Triton -4%.
O=C(c1ccccc1)[C@H](Nc1ccc2ccccc2c1)c1ccccc1 was read as Cruzain inh noDet -5% and Cruzain Triton -5%.
Nc1nnc(CC(=O)N/N=C/c2ccc(-c3ccccc3)o2)s1 was read as Cruzain inh noDet -9% and Cruzain Triton -13%.
COc1cccc(NC(=O)c2csc3c2CCCCC3)c1 was read as Cruzain inh noDet -6% and Cruzain Triton -8%.
For CCOc1ccc(CCNC(=O)CCn2c(=O)c3cccn3c3cccnc32)cc1 the results were Cruzain inh noDet 10% and Cruzain Triton -1%.
For c1ccc(C2Oc3ccccc3C3CC(c4cccs4)=NN32)cc1 (stereo not given) the results were Cruzain inh noDet -3% and Cruzain Triton -13%.
Cc1c(C)n(Cc2ccccc2)c2ccc(C(=O)N3CCN(c4ccccc4)CC3)cc12 was read as Cruzain inh noDet inconclusive and Cruzain Triton -2%.
`CCC1(CC)Cc2ccccc2-c2nc(-c3ccccc3)oc(=O)c21` gave Cruzain inh noDet inconclusive and Cruzain Triton -1%.
Screening CCOC(=O)/C=c1\s/c(=C\c2ccc(-c3ccccc3)cc2)c(=O)n1CC(=O)NCc1ccc2c(c1)OCO2 returned Cruzain inh noDet 2.5µM* and Cruzain Triton -3%.
Screening COC(=O)c1nn(-c2ccccc2)c2nnc(Cc3ccc(C)cc3)c(=O)n12 returned Cruzain inh noDet -14% and Cruzain Triton 0%.
For CCc1ccccc1NC(=O)C1CCN(c2nn3c(=O)cc(C)nc3s2)CC1 the results were Cruzain inh noDet -1% and Cruzain Triton -5%.
For COC(=O)C(C)Sc1nc2c([nH]c3ccccc32)c(=O)n1-c1ccc(OC)cc1 (stereo not given) the results were Cruzain inh noDet -2% and Cruzain Triton -4%.
CCCN(C(=O)c1cc2c(s1)-c1ccccc1SC2)c1ccccc1F was read as Cruzain inh noDet -17% and Cruzain Triton -9%.
`Cc1ccc(C(=O)Nc2ccc3oc(-c4cc(Br)ccc4Cl)nc3c2)cc1` gave Cruzain inh noDet 6% and Cruzain Triton -2%.
For Cc1ccc(-n2c(=O)c3oc4ccccc4c3n(CC(=O)Nc3ccc(F)c(Cl)c3)c2=O)cc1C the results were Cruzain inh noDet 10µM* and Cruzain Triton -3%.
For Cc1cc(NC(=O)CSc2nc(C(C)C)nc3sc(C)c(C)c23)no1 the results were Cruzain inh noDet 11% and Cruzain Triton 1%.
`Nc1ccc(O)c(-c2nc3ccccc3s2)c1` gave Cruzain inh noDet 3.2µM* and Cruzain Triton -24%.
Screening CCOC(=O)CCc1c(C)c2ccc(OCc3nn[nH]n3)cc2oc1=O returned Cruzain inh noDet 0% and Cruzain Triton -7%.
Screening COc1ccc(C)cc1N(C(=O)c1cccc(F)c1)c1nc2ccccc2s1 returned Cruzain inh noDet inconclusive and Cruzain Triton -7%.
Cc1ccc(S(=O)(=O)N2CCOCC2)cc1NC(=O)COC(=O)CNC(=O)c1ccc(C(C)(C)C)cc1 was read as Cruzain inh noDet inconclusive and Cruzain Triton -2%.
`Cc1ccc(S(=O)(=O)N(CC(=O)Nc2cccc([N+](=O)[O-])c2)C2CCCCC2)cc1` gave Cruzain inh noDet 4% and Cruzain Triton -5%.
NC(Cc1c[nH]c2ccccc12)C(=O)NCC(=O)O (stereo not given) was read as Cruzain inh noDet 10% and Cruzain Triton 4%.
For Cc1cccc(-c2noc(-c3cc(C(C)C)[nH]n3)n2)c1 the results were Cruzain inh noDet 12% and Cruzain Triton -11%.
COc1ccc(S(=O)(=O)N2CCC(N3CCN(Cc4ccc(F)cc4)C(=O)C3=O)CC2)cc1 was read as Cruzain inh noDet -14% and Cruzain Triton 1%.
Screening CC(=O)c1cccc(NC(=O)c2ccc3c(c2)N(Cc2ccc(C)cc2)CCS3)c1 returned Cruzain inh noDet 13µM* and Cruzain Triton -13%.
Screening COc1ccc(NC(=O)C2=C(C)Nc3ncnn3C2c2ccc(O)cc2)cc1 (stereo not given) returned Cruzain inh noDet -6% and Cruzain Triton -2%.
For COc1ccc(CCNC(=O)Cn2c(=O)c3cccn3c3ccc(F)cc32)c(OC)c1 the results were Cruzain inh noDet 4% and Cruzain Triton 0%.
`C/C(=N\Nc1ccc(S(=O)(=O)Nc2ccc(Cl)cc2)cc1[N+](=O)[O-])c1ccc(N2CCOCC2)cc1` gave Cruzain inh noDet 10µM* and Cruzain Triton -6%.
COc1ccc(CN(C(=O)Nc2cccc(Cl)c2)c2ccccn2)cc1OC was read as Cruzain inh noDet inconclusive and Cruzain Triton -9%.
C1CCN2CC3CC(CN4CCCC[C@@H]34)C2C1 (stereo not given in full) was read as Cruzain inh noDet 6% and Cruzain Triton -4%.
Screening CCN(CC)c1ccc(/C=c2/sc3nnc(-c4ccccc4C)n3c2=O)cc1 returned Cruzain inh noDet inconclusive and Cruzain Triton -6%.
CC(/C=C/c1ccc(N(C)C)cc1)=N\N=C(/N)SC1CC(=O)N(c2ccc(C(=O)O)cc2)C1=O (stereo not given) was read as Cruzain inh noDet 10µM* and Cruzain Triton inconclusive.
Screening O=C(COC(=O)C1CC(=O)N(c2ccccc2)C1)c1ccccc1 (stereo not given) returned Cruzain inh noDet 0% and Cruzain Triton 2%.
Cc1ccc(NS(=O)(=O)c2cc(NC(=O)c3cc4c(s3)CCCC4)ccc2C)c(C)c1 was read as Cruzain inh noDet 32µM* and Cruzain Triton 0%.
O=C(Nc1ccc(-c2nc3ccc(NC(=O)c4cccs4)cc3[nH]2)cc1)c1cccs1 was read as Cruzain inh noDet 25µM* and Cruzain Triton 11µM*.
`Cc1cccc(NC(=S)N(Cc2cccs2)Cc2cc3cc(C)cc(C)c3[nH]c2=O)c1` gave Cruzain inh noDet 25µM* and Cruzain Triton -3%.
COc1cccc(C(=O)Nc2cc(C(=O)NCCc3ccccc3)ccc2Cl)c1 was read as Cruzain inh noDet 1% and Cruzain Triton 2%.
`CCCCNc1nc(Oc2ccc(=O)n(C)n2)nc(N2CCOCC2)n1` gave Cruzain inh noDet 7% and Cruzain Triton 0%.
Screening CCOC(=O)c1ccccc1NC(=O)NCc1cccn1Cc1ccc(F)cc1 returned Cruzain inh noDet -2% and Cruzain Triton -10%.
For CN(C)CCSCCO the results were Cruzain inh noDet -2% and Cruzain Triton 2%.

Source: PubChem
